DT40 TDP1 no CPT – qHTS for Inhibitors of human tyrosyl-DNA phosphodiesterase 1 (TDP1): qHTS in cells in absence of CPT | DT40 Tdp1-/- hTDP1 cells, no CPT, ATP luminescence, 48 h | Potency, µM (highest dose often 46.2 µM), without a hit: at the highest dose activity change, negative = growth inhibition, actives largely listed as inhibitors | actives 15% (n = 420,000) | AID 686978, 2013; further: potency means the concentration at half of the fitted maximal effect; nearly all actives have a fitted effect of over 55% in size
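Compound effects on proliferation are scored in DT40 Tdp1-/-;hTDP1 cells in the absence of CPT. ATP levels (CellTiter-Glo luminescence) are recorded after a ≥48 hr, 37 °C incubation.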
IL-1B inflam inh – qHTS for Inhibitors of Inflammasome Signaling: IL-1-beta AlphaLISA Primary Screen | activity change, % at 57.5 µM | actives 4.7% (n = 360,000) | THP-1 LPS/ATP IL-1B secretion, AlphaLISA, 16 h; hits give low values | AID 743279, 2014; in the data active means activity change below about -50%; inconclusive means mostly about -30% to -49%
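THP-1 cells pretreated 1 hr with compounds (up to 57.5 uM final), then stimulated with LPS (250 ng/mL final) plus ATP (1.25 mM final); secreted IL-1B measured by AlphaLISA after 16 hr, decreased signal indicating inhibition.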
HT1080-NT tox – qHTS for induction of synthetic lethality in tumor cells producing 2HG: qHTS for the HT-1080-NT fibrosarcoma cell line | HT-1080-NT fibrosarcoma viability, CellTiter-Glo ATP luminescence, 48 h | Potency, µM (series often up to 46.1 µM), for inactives: at the highest dose activity, negative = less viability, actives largely listed as cytotoxic | actives 1.6% (n = 360,000);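 further: NT is the 2HG producing partner of a matched IDH1 knockdown line; potency means the concentration at half of the fitted maximal effect; 0% = DMSO-treated cells and -100% = media-only wells without cells; nearly all actives have a fitted effect of over 55% in size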
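Viability of the 2HG-overproducing fibrosarcoma line after 48 hours of compound exposure at 37 degrees C was determined by luminescence with CellTiter-Glo, and concentration-effect curves were then fitted and categorized.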
TDP1 cell CPT – qHTS for Inhibitors of human tyrosyl-DNA phosphodiesterase 1 (TDP1): qHTS in cells in presence of CPT; Potency, µM (highest dose often 46.2 µM), without a hit: top-dose activity change, negative = growth inhibition, usual class: inhibitors; actives 12% (n = 420,000); AID 686979, 2013; chicken DT40 Tdp1-/-;hTDP1 cells + 20 nM CPT, ATP luminescence, 48 h; further: potency means the concentration at half of the fitted maximal effect; nearly all actives have a fitted effect of over 55% in size
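Chicken DT40 Tdp1-/- cells complemented with human TDP1, 400 cells/well, exposed to compounds plus 20 nM camptothecin for at least 48 h at 37 C; viability read as ATP content by CellTiter-Glo luminescence.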
HT1080 IDH1KD tx – qHTS for induction of synthetic lethality in tumor cells producing 2HG: qHTS for the HT-1080-IDH1KD cell line; HT-1080 IDH1 knockdown viability, ATP luminescence, 48 h; Potency, µM (doses to about 46.1 µM), for the others: at the top dose activity, negative = toxicity, actives largely listed as cytotoxic; actives 2% (n = 360,000);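 further: potency means the concentration at half of the fitted maximal effect; 0% = DMSO wells and -100% = cell-free medium wells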
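CellTiter-Glo luminescence after 48 h compound exposure at 37 degrees C of IDH1-knockdown HT-1080 cells in 5% FBS RPMI. %Activity scaled between DMSO wells and cell-free media wells, with curves fitted and assigned curve classes.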
An asterisk follows results filed as active; ? = inconclusive; nt = no result given. A selection: hits, their analogues and other compounds. The true share with any hit is near 19%. Unless noted, the call rests on the fitted dose curve; in most records, active means well fitted curve in the direction sought with a large enough effect; inconclusive means small, poorly fitted or top-dose-only effect, or another doubt; inactive means no such curve, though single readings can be large; an effect the other way counts as inactive or inconclusive. Unless noted, on the % scale 0 is the no-effect control and ±100 the full control effect.

SMILES	DT40 TDP1 no CPT	IL-1B inflam inh	HT1080-NT tox	TDP1 cell CPT	HT1080 IDH1KD tx
CC(C)Nc1nnc(SCC(=O)N2CCN(C(=O)c3ccco3)CC2)s1	0%	5	-2%	0%	16%
COc1ccc(NCc2cccn2-c2nnc(N3CCC(C)CC3)s2)c(OC)c1	16µM*	nt	nt	?	nt
CN(C)S(=O)(=O)c1ccc2oc(SCC(=O)c3c(N)n(C4CC4)c(=O)[nH]c3=O)nc2c1	4.1µM*	22	10%	-8%	0%
Cc1ccc(Nc2c(-c3ccc(N4CCOCC4)cc3)nc3c(C)cccn23)cc1	15µM*	nt	nt	16µM*	nt
Cc1ccc(Cn2c(C(=O)NCCCN3CCOCC3)cc3sccc32)cc1	?	22	16µM*	-24%	?
CC(C)(C)c1ccc(Cn2nnc3c(=O)[nH]c(C4CCCN(C(=O)c5cccs5)C4)nc32)cc1 (configuration not stated)	?	?	?	16µM*	?
COc1ccc(OC)c(NC(=O)CSc2nnc(-c3cccnc3)s2)c1	?	-3	18µM*	?	18µM*
CCOc1cc(C=NN=C2c3ccccc3-c3ccccc32)ccc1O	18µM*	-17	-28%	?	?
COc1cc(OC)cc(C(=O)N[C@H](C(=O)NC23CC4CC(CC(C4)C2)C3)C(C)C)c1	?	33	-25%	29µM*	-22%
CCOc1ccc(C(=O)NCc2ccc3c(c2)CCN3C(=O)c2ccc(Cl)cc2)cc1	2%	nt	nt	-8%	nt
N#Cc1cn(-c2ccccc2)nc1C(=O)c1ccccc1	12µM*	-3	-15%	?	-12%
CC(=O)C(=Cc1cn(-c2ccccc2)nc1-c1ccccc1)C(C)=O	?	-7	8%	23µM*	12%
CCOc1cc(/C=C(\C#N)C(=O)Nc2ccc(C)cc2)ccc1OCc1cc(=O)n2nc(CC)sc2n1	-14%	nt	nt	-1%	nt
Cc1ccc(S(=O)(=O)NCCC(=O)NCCCSc2ccccc2)cc1	-26%	-28	-1%	-27%	-9%
Cc1ccc(-c2nnc(NCc3nc4ccccc4[nH]3)c3ccccc23)cc1S(=O)(=O)N1CCOCC1	10µM*	-9	-3%	15µM*	-5%
CC(C)CC(N)C(=O)NC(C)C(=O)O (configuration not stated)	-2%	nt	nt	-21%	nt
O=C(CCc1ccccc1)Nc1ccc(F)cc1F	-5%	-22	11%	4%	3%
COc1cc2c(cc1OC)C(C1C(=O)CC(C)(C)CC1=O)N(C(=O)CCl)CC2 (configuration not stated)	-90%	163	-4%	-74%	-23%
CC1(C)CC(=O)C(C(O)c2cccc([N+](=O)[O-])c2)C(C)(C)N1 (configuration not stated)	8%	15	7%	14%	1%
Cc1ccc(S(=O)(=O)CCC(=O)Nc2ccc(Br)cc2C)cc1	-18%	nt	nt	-25%	nt
O=C(CCSc1nc(-c2ccco2)cc(C(F)(F)F)n1)NCCN1CCOCC1	3%	20	4%	7%	1%
COCCNc1cc(C)nc2c3c(C)cc(C)nc3nn12	-6%	?	-1%	-2%	0%
NC(N)=NN=C(c1ccc(F)cc1)c1ccc(C(F)(F)F)cc1	2.3µM*	-104*	2.9µM*	2.6µM*	7.3µM*
COc1ccc(-c2csc(C(O)(c3ccccc3)C(F)(F)F)n2)cn1 (configuration not stated)	?	-18	23µM*	?	-29%
CC(=O)NCCC1CCCCN1C(=O)c1cc(COc2cc(C)ccc2C)on1 (configuration not stated)	-24%	-8	18%	-14%	1%
SMILES	DT40 TDP1 no CPT	IL-1B inflam inh	HT1080-NT tox	TDP1 cell CPT	HT1080 IDH1KD tx
Cc1ccc(Cc2c(C)nc3nc(SCC(=O)NCCCN4CCCCCC4)nn3c2C)cc1	?	-23	-15%	?	-14%
O=S(=O)(c1ccccc1)N1CCN(S(=O)(=O)N2CCCCCC2)CC1	-16%	14	-4%	5%	-14%
COc1ccc(CC(=O)NNC(=O)COc2ccc(Cl)cc2C)cc1S(=O)(=O)N1CCOCC1	?	0	-2%	?	-1%
CC(=O)c1cccc(NC(=O)NCCc2c[nH]c3ccccc23)c1	?	-8	-6%	-14%	-2%
CCOC(=O)Cc1csc(NC(=O)CSc2nc(=O)[nH]c3c2CCC3)n1	-28%	-90*	2%	0%	5%
CCc1ccc2[nH]c(=O)c(CN(Cc3ccccc3OC)Cc3nnnn3Cc3ccco3)cc2c1	?	-82*	?	?	?
O=C(Nc1ccc(F)cc1F)c1cc2nc3c(c(C(F)(F)F)n2n1)CCCC3	0%	1	15%	-29%	16%
CCN(CC)c1ccc(-c2n[nH]c(=S)n2-c2ccccc2C)cc1	18µM*	43	-18%	21µM*	-8%
Cc1c(N2C(=O)C3C4C=CC(C5CC45)C3C2=O)c(=O)n(-c2ccccc2)n1C (configuration not stated)	6%	8	16%	-9%	17%
CC(C)C[C@H](NC(=O)c1nc[nH]c1C(=O)N[C@@H](CC(C)C)C(=O)OC(C)(C)C)C(=O)OCc1ccccc1	?	0	?	?	?
CO/N=C\c1cc(C(=O)c2ccc(Cl)cc2Cl)cn1C	?	-62*	-9%	-19%	-1%
O=C(Cn1c2ccc(F)cc2c2nc3n(c(=O)c21)CCS3)NCC1CCCO1 (configuration not stated)	-5%	-12	-13%	0%	-2%
Cc1c(NC(=O)COC(=O)c2ccccc2O)c(=O)n(-c2ccccc2)n1C	-15%	-21	-1%	2%	1%
O=C(Cn1nnc(-c2ccc3c(c2)OCO3)n1)Nc1ccccc1C(=O)O	-4%	16	1%	-9%	-12%
CCN(CC)S(=O)(=O)c1ccc(OC)c(NC(=O)c2cc([N+](=O)[O-])ccc2N2CCOCC2)c1	16µM*	-4	-3%	?	0%

Source: PubChem
